# In PubChem BioAssay (NCI):
# “And” between values parts separate entries of the source, which are not always exact repeats. Equal entries are not always repeated. About 83,000 compounds went through this panel and 20% of them were active in at least one assay; those are over-represented in the sample as a whole.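 48-hour exposure, single concentration, 96-well plates; percent growth endpoint where 0 means no net growth. Active: below 10.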 The source made the active and inactive calls.
# System: CAKI-1 renal
# Experiment: NCI-60 one-dose screen, 48 h (100 = growth as untreated, 0 = no growth, -100 = all killed)
# Settings: 10 µM
# Protocol: Growth inhibition of the CAKI-1 human tumor cell line is measured as a screen for anti-cancer activity. Cells are grown in 96 well plates and exposed to the test compound for 48 hours. Compounds are tested at a single concentration, which is 10^-5 M for most compounds. The reported endpoint is percent growth (GI% or GIPRCNT), where numbers from 0 - 100% represent growth inhibition, and numbers from -100% - 0 represent cell death. For example, a value of 40 represents 60% growth inhibition. A value of 0 means no net growth occurred over the course of the experiment. A value of -40 indicates 40% of cells at the beginning of the experiment died by the end of the experiment. A value of -100 means all cells are dead at the end of the experiment.
# NCI-60 Human Tumor Cell Lines Screen was performed using the standard one-dose NCI protocol, which is described in more detail at https://dtp.cancer.gov/discovery_development/nci-60/default.htm.
# Compounds with GIPRCNT values below 10 were considered active. Activity score was based on GIPRCNT using the following formula: […]
# Score is 0 for GIPRCNT values of 100 or above, 50 for GIPRCNT values of 0, and 100 for GIPRCNT values of -100.
row,Structure (SMILES),growth
1,S=c1nc[nH]c2nc[nH]c12,7.07% (active)
2,O=c1ccn2c(n1)OC1CC2OC1COC(c1ccccc1)(c1ccccc1)c1ccccc1 (stereo not given),102% (inactive)

# Same assay, conditions: 10 µM unless noted
row,Structure (SMILES),growth
1,Nc1nc(=S)c2[nH]cnc2[nH]1,4.02% (active) and 14.2% (inactive)
2,CCN(CC)Cc1cc2[nH]c3c4ccc(Cl)cc4ncc3c2cc1OC,31.9% (inactive) and 81.3% (inactive)
3,O=C(O)c1ccc2c3ccc(C(=O)O)c4c(C(=O)O)ccc(c5ccc(C(=O)O)c1c25)c43,80% (inactive)
4,CC1NC(C)c2ccc3ccccc3c2O1 (stereo not given),96.7% (inactive)
5,COc1cc(NCCCCCCCNC(C)C)c2nccc(C)c2c1,87.7% (inactive) and 45.5% (inactive)
6,O=C1Cc2ccccc2C(=O)N1,77% (inactive)
7,CC(=O)Oc1ccc(C2(c3ccc(OC(C)=O)cc3)C(=O)Nc3ccccc32)cc1,68.2% (inactive) and 77.4% (inactive)
8,CCCC(=O)OCC(COC(=O)CCC)OC(=O)CCC,94.8% (inactive)
9,O=c1[nH]c(=O)c2[nH]c(=O)[nH]c2[nH]1,101% (inactive)
10,CC(O)CCNC(c1ccccc1)C(O)c1ccccc1 (stereo not given),104% (inactive)
11,C=CCN1C(=O)c2ccccc2C1=O,93.2% (inactive)
12,O=C(N=C1C(=O)C2(CCCCC2)C2(N=C(c3ccccc3)OC2=O)C12CCCCC2)c1ccccc1 (stereo not given),70.9% (inactive)
13,O=C(NC(=O)c1ccc(F)c(Cl)c1)NC1CC1,104% (inactive) and 87.1% (inactive)
14,Cc1ccc([N+](=O)[O-])cc1Br,101% (inactive)
15,COC(=O)c1nc(=S)[nH]c(C(=O)OC)c1C(=O)c1ccc(OC)cc1,94.5% (inactive)
16,O=C1C(=O)c2ccccc2C(O)=C1CC=C(Cl)Cl,39.4% (inactive) and 30.8% (inactive)
17,COc1ccc([N+](=O)[O-])cc1OC,93.8% (inactive) and 102% (inactive)
18,Cc1c(Cl)cc(Cl)c(N)c1Cl,88.7% (inactive)

row,Structure (SMILES),growth
1,O=C1C2=C(Nc3cc(Cl)ccc3N2)OC1c1c[nH]c2ccc(COc3ccccc3)cc12 (stereo not given),52.1% (inactive)
2,CCCCCCC(C)CC1=C(O)c2ccccc2C(=O)C1=O (stereo not given),39.7% (inactive)
3,CC(C)(C)OC(=O)CC1(O)CCCCC1,100% (inactive)
4,O=C(O)COc1ccccc1F,93.2% (inactive)
5,NNC(=O)Nc1ccccc1,96.1% (inactive)
6,Nc1ccc2ccc(NS(=O)(=O)N3CCCCC3)cc2c1,43.4% (inactive)
7,Cc1onc(-c2c(F)cccc2Cl)c1-c1ncc(-c2ccc(Cl)cc2)o1,14% (inactive) and 32% (inactive)
8,CCN(CC)C(CC(=O)c1ccccc1)C(=O)c1ccccc1 (stereo not given),101% (inactive)
9,Nc1c(Cl)cc2c(c1Br)C(=O)c1ccccc1C2=O,82.3% (inactive)
10,COc1ccc(CCNC(=S)NN)cc1OC,108% (inactive)
11,CCOC(=O)NC(N)=O,99.1% (inactive) and 101% (inactive)
12,CCOC(C)=N,108% (inactive)
13,O=[N+]([O-])c1ccc(N2CCN=N2)cc1,79.4% (inactive)
14,CCCCOC1NC(=O)NC(=O)C1(F)C(=O)OCC (stereo not given),45.3% (inactive) and 62.3% (inactive)
15,ON=C(C1CCCCC1)C1CCCCC1,87.4% (inactive)
16,O=C1c2cccnc2-c2ncccc21,103% [100 µM] (inactive)
17,COc1ccccc1OCC(O)CO (stereo not given),90.8% (inactive)
18,CC(C)=NOC(C)C(=O)O (stereo not given),104% (inactive)

# Same assay, conditions: 50 µM
row,Structure (SMILES),growth
1,S=c1nc[nH]c2nc[nH]c12,21% (inactive)

# Same assay, conditions: 100 µM
row,Structure (SMILES),growth
1,O=c1ccn2c(n1)OC1CC2OC1COC(c1ccccc1)(c1ccccc1)c1ccccc1 (stereo not given),65.7% (inactive)
